Experimental data as given in ChEMBL document CHEMBL3433997, “St. Jude Leishmania screening dataset” (2016).

How the values were obtained:
Assay type in all cases: functional
[1] = molecular target: Solute carrier family 2, facilitated glucose transporter member 1 (Homo sapiens) (UniProt P11166); assay: ST_JUDE_LEISH: Cytotoxicity at 2uM final concentration against transgenic Leishmania Mexicana promastigotes LmGLUT1 that are glucose transport deficient and complemented with the human glucose transporter GLUT1. Activity is measured by DNA content using SYBR green in vitro
[2] = molecular target: Hexose transporter 1 (Plasmodium falciparum) (UniProt O97467); assay: ST_JUDE_LEISH: Cytotoxicity at 2uM final concentration against transgenic Leishmania Mexicana promastigotes LmPfHT that are glucose transport deficient and complemented with the Plasmodium falciparum hexose transporter. Activity is measured by DNA content using SYBR green in vitro
[3] = molecular target: Glucose transporter (Leishmania mexicana) (UniProt O61059); assay: ST_JUDE_LEISH: Cytotoxicity at 2uM final concentration against transgenic Leishmania Mexicana promastigotes LmGT2 that are glucose transport deficient and complemented with the L. Mexicana glucose transporter 2. Activity is measured by DNA content using SYBR green in vitro

Chain of Solute carrier family 2, facilitated glucose transporter member 1 (Homo sapiens) (P11166 whole entry): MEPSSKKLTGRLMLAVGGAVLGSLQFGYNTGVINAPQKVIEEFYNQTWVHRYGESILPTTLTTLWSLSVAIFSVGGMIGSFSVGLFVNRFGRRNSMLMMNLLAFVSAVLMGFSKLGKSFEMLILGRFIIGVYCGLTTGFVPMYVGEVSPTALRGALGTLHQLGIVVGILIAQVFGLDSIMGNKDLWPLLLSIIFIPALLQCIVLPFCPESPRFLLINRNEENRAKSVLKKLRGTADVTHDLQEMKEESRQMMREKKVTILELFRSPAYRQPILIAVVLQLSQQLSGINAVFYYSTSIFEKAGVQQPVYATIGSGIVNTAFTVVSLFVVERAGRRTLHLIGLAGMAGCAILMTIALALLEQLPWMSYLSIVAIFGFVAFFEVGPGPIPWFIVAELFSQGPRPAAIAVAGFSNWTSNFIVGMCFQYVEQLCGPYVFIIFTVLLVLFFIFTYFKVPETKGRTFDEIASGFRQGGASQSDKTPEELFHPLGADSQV

Structure (SMILES)	inhibition [1] [%]	inhibition [2] [%]	inhibition [3] [%]
O=C(NCc1ccccc1)Nc1cccc(-c2cccc(-c3nc4cc(C(F)(F)F)ccc4[nH]3)c2)c1	4.49	4.71	6.02
O=C(/C=C/c1ccc(Cl)c(Cl)c1)NCC[C@@H]1C[C@H]1CCN1CCC(c2c[nH]c3ccccc23)CC1	9.6	8.4	6.24
CN1Cc2ccc(NS(=O)(=O)c3ccc(-c4ccoc4)cc3)cc2C1	-2.45	-1.72	-3.6
COc1ccc(-c2ncnc(C(F)(F)F)c2-c2ccc(Cl)cc2)c(O)c1	3.19	3.07	2.96
Cc1cc(NC(=O)Nc2ccc(I)c(OCCN(C)C)c2)ccc1Br	10.5	7.25	6.57
Cc1cc(N(C)C)nc(Nc2ccc(NC(=O)c3c(F)cccc3F)cc2)n1	6.1	6.29	-2.85
COc1ccc(CNCc2ccccc2)cc1-c1ccc(S(=O)(=O)NCCN2CCCC2)c(C)c1	3.15	-0.54	2.34
CCCCC#Cc1cnc2nc(N)[nH]c(=O)c2n1	1.66	1.03	0.91
CCCCCCCN1CC[C@@H](CCCc2ccnc3ccc(OCCCCNC(N)=O)cc23)[C@@H](CC)C1	2.24	4.54	2.79
COc1ccc(N2CCN(CCCC/C=C/c3ccc(NC(=O)c4cc(Cl)cc(Cl)c4)cc3)CC2)c(OC)c1	2.58	1.17	0.93
O=C(Nc1cccc(-c2nn3ccccc3c2-c2ccnc(Nc3cccc(N4CCCC4=O)c3)n2)c1)c1cc(F)ccc1F	2.51	3.22	1.96
CCn1c(-c2nonc2N)nc2c(-c3cccc(NC(=O)Nc4cccc(Cl)c4)c3)ncc(OCCCN)c21	4.22	3.86	2.75
CCc1cn2c3c(cc(C(=O)N[C@@H](Cc4cc(F)cc(F)c4)[C@H](O)CNC4CC4)cc13)N(C)S(=O)(=O)CC2	3.44	2.48	3.48
Cc1nnsc1C(=O)Nc1cccc(-c2ccc(-c3nc4ccccc4[nH]3)s2)c1	1.8	1.37	-0.11
CCC1(CC)NC(N)=NC(=N)N1OCc1ccc(Cl)c(Cl)c1	4.32	3.75	4.43
COc1cc2c(cc1COc1ccccc1)CCN1Cc3cc(OC)c(OC)cc3CC21 (stereo not drawn)	1.91	0.8	-6.12

Structure (SMILES)	inhibition [1] [%]	inhibition [2] [%]	inhibition [3] [%]
CC(C)CCNC(=O)[C@@H]1[C@H]2C(=O)N(C3CCCCC3)C(=O)[C@H]2[C@H]2C=C[C@@H]3C(c4ccc(C(C)(C)C)cc4)=NO[C@@H]3N21	13.3	11.4	7.33
O=S(=O)(c1cc(Cl)c(Cl)cc1Cl)N1CCCCC(c2ccc(C(F)(F)F)cc2)=N1	-0.66	0.43	0.91
c1cc(CNCC2CCCO2)cc(-c2cccc(-c3nc4ccccc4[nH]3)c2)c1 (stereo not drawn)	1.58	1.76	-0.18
O=C(Nc1ccc(OC2CCN(Cc3ccccc3)C2)c(Cl)c1)c1ccc(F)cc1 (stereo not drawn)	-5.06	1.99	4.21
CCN(CC)CCN(Cc1ccc(-c2ccc(C#N)cc2)cc1)C(=O)Cn1c(CCc2cccc(F)c2F)nc(=O)c2ccccc21	2.37	0.54	3
COc1cc2c(cc1S(=O)(=O)c1ccc(NC(=O)c3cccc(C(F)(F)F)c3)cc1)CCN(C)CC2	1.16	0.62	1.88
CCN(CC)Cc1ccc2c(=O)cc(CCc3cccc(F)c3F)n(CC(=O)N(Cc3ccc(-c4ccc(C(F)(F)F)cc4)cc3)C(C)C)c2c1	1.44	2	-0.21
Cc1ccc(Nc2nc(C)cc(N3CCN(CCc4ccccc4)CC3)n2)cc1	3.08	3.31	-1.99
O=C(Nc1ccc(Br)cc1)N(CCN1CCOCC1)CC(O)COCc1ccc(F)cc1 (stereo not drawn)	1.97	1	-8.93
CN1CCN(c2ccnc3cc4c(cc23)N(C(=O)Nc2ccc(-c3ccncc3)c3ccccc23)CC4)CC1	3.02	2.26	3.35
COc1ccc(S(=O)(=O)NCCC2CCN(CCCCCNC(=O)C=Cc3ccc(Cl)c(Cl)c3)CC2)cc1	2.06	2.12	1.49
CN1CCC(NCc2ccc(-c3cnc(NCc4ccccc4)nc3)cc2)CC1	1.18	4.31	2.57
CCCCCC(C)c1cc(O)c2c(c1)OC(C)(C)C=C2C1=CCN(Cc2ccccc2)CC1 (stereo not drawn)	3.67	3.53	3.47
COc1ccc2ncc(F)c(CCN3CCC(NCc4cc5c(cn4)OCCS5)CC3)c2c1	57.8	66.5	80.3
COc1ccc2[nH]ccc(=NN=Cc3cccc(Cl)c3)c2c1	15.1	14.8	11.7
